Measurements as given in the OligoGym collection.

These sequences were tested against MTDH (assay: pooled miR-30 sensor sort-seq; sequence = guide strand). Conditions: shRNA.
Further: reference of the scale not given here.

| Sequence | sensor-assay potency score (higher = more potent) |
| --- | --- |
| TTCTAATTCTTCTGTGTCCTGT | 0.277 |
| TTAGAAGTGAAGCTCTTTCTTC | -0.219 |
| TTTTGCTTGGTATTTGACTTGG | -0.198 |
| TTTATCATCATCTGAGACCTTT | -0.0741 |
| TAGTTGAATCCAATGAACCAGA | -0.602 |
| TTACACTTTGAGGTGTTCGAAC | -0.892 |
| TAACTTGAACATTTAGATGAGA | -0.76 |

The sequences below were run against MTF2 in the same assay as above. Conditions: shRNA.

| Sequence | sensor-assay potency score (higher = more potent) |
| --- | --- |
| TTTATCTTTTTGATAGTGCCAA | -0.334 |
| TACTCTTCTTGACATATTGTAC | -0.653 |
| TTGACATATTGTACAGACCATT | -1.28 |
| TTATCTTTTTGATAGTGCCAAG | -1.55 |
| TTCCACAAGATACTGCACCTTT | 0.329 |
| TTTGCAGCACTGTAGCATCTTC | -0.454 |
| TTTTTTTCTATGCCATTGCTTA | -0.923 |
| TTTGGCTTTATGTCCATCCTGT | 0.854 |
| ATGATTGAGTTGTAACTCCTGA | -0.17 |
| TATTCTGGTCCAGAACTGCAGA | -0.798 |
| TATAGAACAAGGTAAATCCAAA | -1.04 |
| TAAAACAAGCCATCTGACCATC | -1.1 |

The sequences below were run against MTFP1 in the same assay as above. Conditions: shRNA.

| Sequence | sensor-assay potency score (higher = more potent) |
| --- | --- |
| TAGGAGGTTGACATGAAGCAGG | -1.07 |
| TTTGTCAATGGCATCCGCCAGC | -0.615 |
| TAGAGCTTGCGCAGGCTGGAGT | -0.938 |
| TGTCTCTAAGCTTCTGTCCAGC | -0.761 |
| TATCGCACCCACGTGTCCCGGT | -0.561 |
| TTGTCTCTAAGCTTCTGTCCAG | -0.49 |
| TGTTGGGTAGAGCTTGCGCAGG | -1.71 |
| TCCGCCAGCACGTAGGAGCTGG | -1.34 |
| TTGGACACCAGGGAGCCAGGTG | -0.945 |
| TCAGCCACACCACCGCCGCTGG | -1.36 |
| TAGCTCAGCCACACCACCGCCG | -0.967 |
| TCCACCGACCTCTCCAGCCTTC | -1.18 |

What follows are sequences tested against MTG1 in the same assay as above. Conditions: shRNA.

| Sequence | sensor-assay potency score (higher = more potent) |
| --- | --- |
| TAAGTGTTGCATAATTTTCTGC | 0.0697 |
| ATCAGTTCAGTGACCATCGGGA | -0.492 |
| TTTTGGACATCACAGCTCTGGT | -1.25 |
| ATTTTGGACATCACAGCTCTGG | -0.514 |
| TTCTCTTTTCGGTGGTAGCGGT | -0.857 |
| TTTCCCTTTCCTGAGGTGCTGC | -0.722 |
| TTGGACATCACAGCTCTGGTGA | -0.544 |
| TTCTCCTTCTAAGTGTTGCATA | -0.79 |
| TTTGTTGAGGGTGTACAGCAGG | -0.227 |
